Screens deposited in PubChem by National Center for Advancing Translational Sciences (NCATS).
Rows were chosen to be rich in hits. Some 9.3% of all compounds tested hit in one or more screens of this group.
HCMV antiviral: human cytomegalovirus inhibition; HFF cells, HCMV-luciferase reporter, 72 h; hits give low values; activity change, negative = inhibition, % at 57.5 µM; actives 4.5% (n = 410,000); in the data active = activity change below about -60%; inconclusive = no clear call, values can overlap the other calls; inactive = above about -39%
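Two-dose cell screen: HFF monolayers treated with compounds and infected with luciferase-expressing HCMV at 1 PFU/cell, 72 h at 37C, then lysed for luciferase measurement.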
Vaccinia Venus: vaccinia inhibition (Venus reporter); Vaccinia virus Venus reporter expression, fluorescence; Potency, µM (top dose mostly 36.5 µM), for the others: at the top dose activity change, negative = inhibition, actives largely listed as inhibitors; actives 0.46% (n = 330,000); AID 720580; calls by dose curve; tested in A549 cells; note: potency is the fitted concentration of half-maximal effect; nearly all actives have a fitted effect of over 30% in size
Sm TGR block: blocks Schistosoma mansoni thioredoxin glutathione reductase; Q962Y6; purified TGR, DTNB reduction, TNB absorbance 405 nm; Potency, µM (titrated, usually from 114 µM), for the others: at the top dose activity change, negative = inhibition, actives largely listed as inhibitors; actives 3% (n = 360,000); AID 485364; note: potency is the fitted concentration of half-maximal effect; nearly all actives have a fitted effect of over 60% in size
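Kinetic colorimetric format: TGR-catalysed, NADPH-driven DTNB reduction monitored via TNB absorbance. Enzyme dispensed at 20 nM; compound exposure 15 min at room temperature before reaction start.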
HCV inh: inhibitors of hepatitis C virus infection. Huh7.5.1 HCVcc-Cre infection, luciferase reporter, 44 h. Potency, µM (titrated, usually from 41.8 µM), for the others: at the highest dose activity change, negative = inhibition, actives largely listed as inhibitors. actives 3.4% (n = 340,000). AID 651820; note: potency is the fitted concentration of half-maximal effect
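Reporter virus HCVcc-Cre (~0.5 moi) infects cells exposed to compound; seeding density 1,000 cells/well with 4 h settling beforehand. Luminescence, 15 sec read, taken 44 h post-infection following a 15 min RT substrate incubation.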
FMDV inh: antivirals against foot and mouth disease virus | FMDV antiviral cell-based qHTS | Potency, µM (highest dose often 57.9 µM), inactives show at the highest dose activity change, negative = inhibition, hits mostly inhibitors | actives 1.2% (n = 410,000); calls by dose curve; tested in HEK293T cells; note: read-out not given here; potency is the fitted concentration of half-maximal effect; nearly all actives have a fitted effect of over 45% in size
Vaccinia mCherry: inhibitors of vaccinia virus infection (mCherry reporter signal); Vaccinia virus mCherry reporter infection, fluorescence; Potency, µM (series often up to 36.5 µM), inactives show top-dose activity change, negative = inhibition, hits mostly inhibitors; actives 0.63% (n = 310,000); AID 720579; calls by dose curve; tested in A549 cells; note: potency is the fitted concentration of half-maximal effect; nearly all actives have a fitted effect of over 35% in size
* marks the source's active call; other numbers are inactive results; i = inactive; ? = inconclusive; . = not tested or not shown; ! = not active in a repeat; [ ] = another dose, or the depositor's remark. Unless noted, calls come from the whole dose curve; as a rule, active = well fitted curve in the direction sought with a large enough effect; inconclusive = small, poorly fitted or top-dose-only effect, or another doubt; inactive = no such curve, though single readings can be large; an effect the other way counts as inactive or inconclusive. % is set by controls: 0 for no effect and ±100 for the full control effect.

SMILES | HCMV antiviral | Vaccinia Venus | Sm TGR block | HCV inh | FMDV inh | Vaccinia mCherry
Cc1cc(/N=C/C=C2\N(C)c3ccccc3C2(C)C)n(CCC#N)n1 | ? | ? | 0% | 11µM* | . | -24%
OC[C@@H]1CN(Cc2ccc(-c3ccccc3)cc2)C[C@H](n2cnc3c(NCc4ccco4)ncnc32)O1 | -90* | -23% | . | . | 32µM* | 13%
COc1ccccc1NC(=O)c1ccc(COc2ccccc2OC)o1 | -29 | -7% | 2% | ? | . | i
Cc1nn(C)c(Cl)c1/C=C/C(=O)O | -39 | 3% | 11% | -10% | -7% | -10%
S=c1[nH]nc(COc2ccccc2)n1/N=C/c1ccncc1 | -4 | . | 1% | 11% | -15% | .
CC(C)c1cc(CNC(=O)c2cc(COc3cncc(Cl)c3)on2)on1 | -32 | . | -21% | -5% | 1% | .
CCc1nc(SCC(=O)c2ccccc2)c2c(=O)n(C)c(=O)n(C)c2n1 | 0 | -7% | -11% | 13µM* | ? | -5%
Cc1nnc2n(Cc3ccccc3)c(=O)c3c4c(sc3n12)CN(Cc1ccccc1)CC4 | . | . | -1% | . | . | .
CC1(C)CC(=O)C(N=Nc2ccc(S(=O)(=O)N3CCOCC3)cc2)=C(O)C1 | -23 | -8% | 40µM* | 40% | -2% | -28%
Cc1cccc(/C=N/NC(=O)c2cc(C3CC3)nc3ccccc23)n1 | 21 | . | 2% | -10% | -7% | .
COC(=O)Cn1c(C)c(C(C)=O)c(C(C)=O)c1C | -21 | -8% | 1% | 6% | 10% | -25%[1.46 µM]
COc1ccc(Nc2nc(-c3ccccc3F)nc3ccccc23)cc1OC | 9 | -15% | -11% | 25µM* | ? | -22%
COc1ccc(NC(=O)c2ccccc2)cc1NS(=O)(=O)c1ccc(F)cc1 | -21 | -5% | 1% | 4% | 1% | -17%
COc1ccc(Cl)cc1N1C(=O)/C(=C\c2sccc2C)N=C1SCC(=O)NC1CC1 | -33 | . | -9% | ? | ? | .
Cc1cc(NC(=O)c2cc3cccc([N+](=O)[O-])c3[nH]2)ccc1F | ? | . | -5% | 11µM* | 6% | .
COc1ccc(CNC(=O)COC(=O)C2CCC(C(C)(C)C)CC2)cc1 (stereo unspecified) | -77* | -15% | -8% | 13% | ? | -18%
CN(C)S(=O)(=O)c1cccc(C(=O)NCc2ccco2)c1 | 6 | 1% | 45µM* | -14% | 1% | -15%
CCCCN(C(=O)c1cc2c(s1)CCCC2)c1c(N)n(CCC)c(=O)[nH]c1=O | -14 | . | 0% | 17% | -22% | .
O=C(Nc1ccc(S(=O)(=O)C(F)F)cc1)c1cccc(S(=O)(=O)N2CCOCC2)c1 | -18 | -16% | 6% | ? | 18µM* | -7%
O=C(COc1ccc(F)cc1)Nc1nc2c(s1)CCCC2 | 62 | -16% | 9% | -11% | 34% | -17%
CC(OC(=O)/C=C/c1ccco1)C(=O)NC1CCCCC1C (stereo unspecified) | -10 | . | 45µM* | ? | ? | .
CCN(C[C@H]1N[C@@](CC)(C(=O)OC)[C@H]2C(=O)N(Cc3ccccc3)C(=O)[C@@H]12)C(=O)NC(C)C | 0 | -10% | . | 6.3µM* | -13% | i
O=C(c1ccco1)c1cn(CC(=O)N2CCCC2)c2ccccc12 | -1 | -9% | -3% | 5% | -4% | -1%
C=CCn1c(Sc2ncc([N+](=O)[O-])s2)n[nH]c1=O | -97* | 0% | 0.22µM* | 6.3µM* | ? | -14%
COc1ccc(N2Cc3ccccc3C2)cc1Cl | 63 | -22% | 32µM* | ? | 20% | -15%
SMILES | HCMV antiviral | Vaccinia Venus | Sm TGR block | HCV inh | FMDV inh | Vaccinia mCherry
CC(=O)c1ccc(NC(=O)CCS(=O)(=O)c2ccc3c(c2)n(C)c(=O)c(=O)n3C)cc1 | . | -7% | 40µM* | 17% | -9% | -16%
Cc1cc(C)c(S(=O)(=O)N2CCC3(CC2)OCCN3S(=O)(=O)c2cccs2)c(C)c1 | 0 | -19% | -4% | 11µM* | 22% | 0%
COc1cc(OC)cc(-c2sc3ccc(OC)cc3c2C#CC(C)(C)O)c1 | 132 | ? | -11% | ? | -11% | ?
O=C(Nc1ccc2c(c1)CCCN2C(=O)c1cccs1)c1ccccc1C(F)(F)F | -71* | -2% | 2% | . | -28% | -8%
Cc1nc(N2CCN(Cc3ccc4c(c3)OCO4)CC2)c2oc3ccccc3c2n1 | -30 | -25% | . | -8% | 28µM* | i
COc1cc(C2c3cc4c(c(O)c3CC3COC(=O)C32)OCO4)cc(OC)c1OC (stereo unspecified) | -83* | ? | . | -19% | -22% | ?
CC(=O)Nc1ccc(S(=O)(=O)Nc2cccc(-c3nc4ccccc4o3)c2)cc1 | -21 | . | -1% | 13µM* | -2% | .
CCOc1ccc(CNC(=O)Cn2cc3c(n2)-c2c(oc(C(=O)N4CCOCC4)c2C)CC3)cc1 | -63* | -22% | -13% | . | -30% | -2%
Cc1ccc(NC(=O)C(C)N2C(=O)c3ccccc3C2=O)cc1S(=O)(=O)N1CCOCC1 (stereo unspecified) | 7 | -9% | 14% | 11% | 14% | -14%
CCOc1ccc(CC(=O)OCc2cc(=O)n3cc(Br)ccc3n2)cc1 | -35 | -5% | 9% | -11% | -8% | i
O=c1[nH]c2ccccc2cc1-c1nnn(-c2ccccc2)n1 | 6 | -26% | . | 14% | 2% | -12%
Cc1cc(=O)oc2cc(NC(=O)c3ccc(OC(F)F)cc3)ccc12 | -8 | -15% | -3% | -7% | 45% | -16%
CC(C)(C)NC(=O)c1cccc(NC(=O)c2ccco2)c1 | 43 | -5% | 5% | -20% | 5% | .
CCCCN(C(=O)c1cc2c(s1)CCC2)c1c(N)n(CCCC)c(=O)[nH]c1=O | -17 | 8% | 0% | 11µM* | -1% | -12%
CCCCn1c(NCc2cccs2)nc2ccccc21 | -28 | -13% | . | 3% | -20% | -6%
CCOc1ccc(CCN2C(=O)C(=O)N([C@@H](Cc3ccccc3)CN3CCC[C@H]3CN3C(=O)C(=O)NC[C@@H]3Cc3ccccc3)C[C@@H]2Cc2ccccc2)cc1 | -65* | ? | . | . | ? | ?
CCOC(=O)CN(c1sc(C)c(C)c1C(=O)OCC)S(=O)(=O)c1ccc(C)cc1 | -65* | -11% | . | . | 13% | -9%
CC(C)CN1CCC2(CC1)CCN(C(=O)c1ccncc1)CC2 | . | . | . | . | -11% | .
O=CC1=C(N2CCOCC2)/C(=C/c2ccc(Cl)cc2)CC1 | -36 | . | 22µM* | ? | -21% | .
Cc1cccc(/C=N/NC(=O)c2cc(Br)ccc2O)n1 | -16 | -22% | -11% | 4µM* | 39% | -29%
Clc1ccc2c(c1)C1OCCC1C(c1ccco1)N2 (stereo unspecified) | 152 | -16% | 32µM* | ? | 10% | ?
